According to PubChem BioAssay AID1159580 (chemical genetic matrix, 2015):
Values joined by “and” are separate entries in the source; they are usually repeats but may differ in a detail not shown here. Equal entries are not always repeated. In all, about 5,500 compounds went through this assay and about 2,000 (36%) were called active. Roughly 18% stayed inconclusive and do not appear here. No stated cut-off is given here; in the data, active means normalized growth mostly below about 0.91 (no sharp cut-off); inconclusive means no clear call, values can overlap the other calls; inactive means mostly above about 0.92. The list shows a part of the results.

Assay: chemical genetic growth profiling, strain panel (AID 1159580);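 further: tested at 20 µM; growth read once vehicle control cultures reached saturation at 30 °C; 1 = growth at the plate median or of vehicle wells; lower values mean less growth of the strain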
Details: S. cerevisiae deletion strains, growth OD

Measured: normalized growth

COc1cc(OC)c2c(c1)O[C@H](c1ccc(OC)c(OC)c1)[C@@H](O)C2
inactive: locus YAL021C, strain ccr4, hits give low values 1.01 | locus YAL026C, strain drs2, hits give low values 0.961 | locus YAL030W, strain snc1, hits give low values 0.998 | locus YBL061C, strain skt5, hits give low values 0.989 | locus YBR009C, strain hhf1, hits give low values 1 | locus YBR021W, strain FUR4, hits give low values 1.06 | locus YBR023C, strain chs3, hits give low values 1 | locus YBR171W, strain sec66, hits give low values 0.971 | locus YBR229C, strain ROT2, hits give low values 1.01 | locus YBR231C, strain swc5, hits give low values 0.981 | locus YBR279W, strain paf1, hits give low values 1 | locus YCL011C, strain gbp2, hits give low values 0.986 | locus YCL016C, strain dcc1, hits give low values 1.02 | locus YCL029C, strain bik1, hits give low values 1.02 | locus YCL061C, strain MRC1, hits give low values 0.996 | locus YCL069W, strain vba3, hits give low values 0.968 | locus YCR088W, strain abp1, hits give low values 0.984 | locus YDL005C, strain med2, hits give low values 0.985 | locus YDL035C, strain GPR1, hits give low values 1.04 | locus YDL040C, strain nat1, hits give low values 0.992 | locus YDL074C, strain BRE1, hits give low values 1.11 | locus YDL101C, strain DUN1, hits give low values 1.02 | locus YDL134C, strain PPH21, hits give low values 1.09 | locus YDL185W, strain tfp1, hits give low values 1.03 | locus YDL192W, strain arf1, hits give low values 1 | locus YDR001C, strain nth1, hits give low values 0.989 | locus YDR069C, strain doa4, hits give low values 0.976 | locus YDR101C, strain arx1, hits give low values 0.99 | locus YDR137W, strain rgp1, hits give low values 0.949 | locus YDR159W, strain sac3, hits give low values 0.95 | locus YDR162C, strain NBP2, hits give low values 1.03 | locus YDR195W, strain ref2 0.976 | locus YDR297W, strain sur2, hits give low values 0.988 | locus YDR318W, strain mcm21, hits give low values 1.01 | locus YDR334W, strain swr1, hits give low values 0.977 | locus YDR335W, strain msn5, hits give low values 0.983 | locus YDR388W, hits give low values 1.03 | locus YDR392W, strain spt3, hits give low values 0.909 | locus YDR502C, strain sam2, hits give low values 1.02 | locus YEL003W, strain gim4, hits give low values 0.984 | locus YEL037C, strain rad23, hits give low values 0.985 | locus YEL061C, strain CIN8 (second series), hits give low values 0.976 | locus YER015W, strain faa2, hits give low values 1.01 | locus YER016W, strain bim1, hits give low values 0.992 | locus YER110C, hits give low values 0.998 | locus YER111C, strain swi4, hits give low values 0.994 | locus YER155C, strain BEM2 (second series), hits give low values 0.947 | locus YER155C, strain BEM2, hits give low values 1.01 | locus YER167W, strain BCK2, hits give low values 1.01 | locus YFR010W, strain ubp6, hits give low values 0.956 | locus YGL078C, strain dbp3, hits give low values 1.02 | locus YGL086W, strain mad1, hits give low values 1 | locus YGL167C, strain pmr1, hits give low values 1 | locus YGL173C, strain kem1, hits give low values 0.983 | locus YGL227W, strain vid30, hits give low values 0.982 | locus YGL240W, strain doc1, hits give low values 1 | locus YGL248W, strain PDE1, hits give low values 1.05 | locus YGL253W, strain hxk2, hits give low values 0.939 | locus YGR135W, strain pre9, hits give low values 1.05 | locus YGR252W, strain gcn5, hits give low values 1.08 | locus YHR013C, strain ard1, hits give low values 1.01 | locus YHR027C, strain rpn1, hits give low values 0.983 | locus YHR030C, strain SLT2, hits give low values 0.996 | locus YHR079C, strain IRE1 (second series), hits give low values 1.02 | locus YHR079C, strain IRE1, hits give low values 0.992 | locus YHR094C, strain hxt1, hits give low values 1.04 | locus YHR129C, strain ARP1, hits give low values 1.02 | locus YHR142W, strain chs7, hits give low values 0.993 | locus YHR200W, strain rpn10, hits give low values 1.02 | locus YIL066C, strain RNR3, hits give low values 1.03 | locus YIL073C, strain SPO22, hits give low values 1.09 | locus YIL125W, strain kgd1, hits give low values 0.99 | locus YIR030C, strain dcg1, hits give low values 1.01 | locus YJL092W, strain hpr5, hits give low values 0.985 | locus YJL095W, strain BCK1 (second series), hits give low values 0.971 | locus YJL095W, strain BCK1, hits give low values 1.1 and 0.993 | locus YJL115W, strain asf1, hits give low values 0.994 | locus YJL129C, strain trk1, hits give low values 0.965 | locus YJL134W, strain LCB3, hits give low values 1.01 | locus YJL154C, strain vps35, hits give low values 0.983 | locus YJL164C, strain tpk1, hits give low values 1.02 | locus YJL166W, strain qcr8, hits give low values 0.984 | locus YJL168C, strain set2, hits give low values 1.01 | locus YJL187C, strain SWE1 (second series), hits give low values 1.03 | locus YJL187C, strain SWE1, hits give low values 0.988 | locus YJR043C, strain POL32, hits give low values 1.04 | locus YJR066W, strain TOR1, hits give low values 0.941 | locus YKL009W, strain mrt4, hits give low values 1.05 | locus YKL068W, hits give low values 1.01 | locus YKL085W, strain MDH1 (second series), hits give low values 1.02 | locus YKL085W, strain MDH1, hits give low values 1.02 | locus YKL160W, strain elf1, hits give low values 1.02 | locus YKL190W, strain CNB1, hits give low values 1.01 | locus YKR001C, strain vps1, hits give low values 1.04 | locus YKR026C, strain gcn3, hits give low values 0.975 | locus YKR091W, strain srl3, hits give low values 0.996 | locus YLL001W, strain dnm1, hits give low values 0.972 | locus YLL026W, hits give low values 0.996 | locus YLL041C, strain sdh2, hits give low values 0.993 | locus YLR027C, strain aat2, hits give low values 0.994 | locus YLR039C, strain RIC1, hits give low values 1.15 | locus YLR058C, strain SHM2, hits give low values 1.02 | locus YLR102C, strain apc9, hits give low values 1.01 | locus YLR113W, strain HOG1, hits give low values 0.971 | locus YLR221C, strain rsa3, hits give low values 0.953 | locus YLR258W, strain gsy2, hits give low values 0.99 | locus YLR262C, strain YPT6 (second series), hits give low values 0.956 | locus YLR268W, strain sec22, hits give low values 1.02 | locus YLR320W, strain mms22, hits give low values 0.979 | locus YLR330W, strain CHS5, hits give low values 1.03 | locus YLR342W, strain FKS1, hits give low values 0.997 | locus YLR357W, strain rsc2, hits give low values 0.989 | locus YLR370C, strain arc18, hits give low values 0.97 | locus YLR371W, strain rom2, hits give low values 1.05 | locus YLR384C, strain iki3, hits give low values 1.01 | locus YLR418C, strain cdc73, hits give low values 1.09 | locus YML016C, strain PPZ1, hits give low values 1.01 | locus YML032C, strain rad52, hits give low values 1.01 | locus YML120C, strain ndi1, hits give low values 1.01 | locus YML124C, strain tub3, hits give low values 1 | locus YMR058W, strain fet3, hits give low values 0.981 | locus YMR078C, strain ctf18, hits give low values 1.03 | locus YMR125W, strain sto1, hits give low values 0.982 | locus YMR129W, hits give low values 0.999 | locus YMR205C, strain PFK2, hits give low values 1.03 | locus YMR223W, strain ubp8, hits give low values 1.01 | locus YMR231W, strain pep5, hits give low values 0.973 | locus YMR263W, strain SAP30, hits give low values 1.01 | locus YMR307W, strain GAS1, hits give low values 1.22 | locus YNL067W, strain RPL9B, hits give low values 1.02 | locus YNL071W, strain lat1, hits give low values 0.989 | locus YNL153C, strain GIM3, hits give low values 1.03 | locus YNL183C, strain NPR1, hits give low values 0.931 | locus YNL209W, strain ssb2, hits give low values 1.01 | locus YNL233W, strain BNI4, hits give low values 1.07 | locus YNL248C, strain rpa49, hits give low values 0.968 | locus YNL250W, strain rad50, hits give low values 1.03 | locus YNL271C, strain bni1, hits give low values 1.01 | locus YNL298W, strain CLA4, hits give low values 1.03 | locus YNL307C, strain MCK1, hits give low values 1.03 | locus YNL322C, strain KRE1 (second series), hits give low values 1.01 | locus YNR049C, strain mso1, hits give low values 0.988 | locus YNR052C, strain pop2, hits give low values 1.04 | locus YOL006C, strain TOP1, hits give low values 1.3 | locus YOL012C, strain htz1 1.07 | locus YOL147C, strain pex11, hits give low values 1.01 | locus YOR001W, strain rrp6, hits give low values 0.925 | locus YOR061W, strain CKA2, hits give low values 1.02 | locus YOR069W, strain VPS5, hits give low values 1.01 | locus YOR070C, strain gyp1, hits give low values 1.01 | locus YOR080W, strain dia2, hits give low values 0.971 | locus YOR083W, strain WHI5, hits give low values 1.03 | locus YOR106W, strain vam3, hits give low values 1.03 | locus YOR136W, strain idh2, hits give low values 1.01 | locus YOR144C, strain elg1, hits give low values 1 | locus YOR184W, strain ser1, hits give low values 1 | locus YOR231W, strain MKK1, hits give low values 1 | locus YOR265W, strain rbl2, hits give low values 0.988 | locus YOR270C, strain vph1, hits give low values 0.969 | locus YOR290C, strain snf2, hits give low values 0.994 | locus YOR316C, strain cot1, hits give low values 1.03 | locus YPL051W, strain arl3, hits give low values 0.985 | locus YPL078C, strain atp4, hits give low values 1.03 | locus YPL106C, strain sse1, hits give low values 1.05 | locus YPL240C, strain hsp82, hits give low values 0.992 | locus YPL256C, strain CLN2, hits give low values 0.958 | locus YPR119W, strain clb2, hits give low values 0.999 | locus YPR141C, strain kar3, hits give low values 1.01 | locus YPR163C, strain tif3, hits give low values 1.01 | locus YPR167C, strain met16, hits give low values 1.03 | strain wtn01, hits give low values 0.997
